# Test results as given in the supplement of paper PMC12669032.
# A number with no mark means an inactive call.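 Rule for the calls: active = AUC reduced over 20% with Padj below 0.05 in at least 2 of 3 replicates; inactive = otherwise.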
# Columns and labels:
# Test in all cases: growth AUC relative to DMSO control (median of replicates) (fraction); higher = more growth (less inhibition), active = hit call of the paper
# Settings in all cases: 20 µM; 24 h
# Akkermansia muciniphila = test system: Akkermansia muciniphila
# How it was run: (§1)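 Gut bacterial monocultures were grown anaerobically at 37 °C in mGAM from a starting OD600 of 0.05 with 20 µM compound (1% DMSO), in round-bottom 96-well plates under pierced gas-permeable seals, and OD600 was read hourly for 24 h. With the minimum OD set to 0, area under the growth curve was normalised to the plate median of solvent-only wells, or to row and column medians on the industrial chemical plate. Each value is the median of three biological replicates grown on separate days.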
# Bacteroides caccae = test system: Bacteroides caccae
# How it was run: as §1
# Bacteroides clarus = test system: Bacteroides clarus
# How it was run: as §1
# Bacteroides dorei = test system: Bacteroides dorei
# How it was run: as §1
# Bacteroides stercoris = test system: Bacteroides stercoris
# How it was run: as §1
# [1] = test system: Bacteroides thetaiotaomicron
# How it was run: as §1
# Bacteroides uniformis = test system: Bacteroides uniformis
# How it was run: as §1
# [2] = test system: Bifidobacterium longum subsp. longum
# How it was run: as §1
# Clostridium difficile = test system: Clostridium difficile
# How it was run: as §1
# Collinsella aerofaciens = test system: Collinsella aerofaciens
# How it was run: as §1
# Coprococcus comes = test system: Coprococcus comes
# How it was run: as §1
# Escherichia coli ED1a = test system: Escherichia coli ED1a
# How it was run: as §1
# Escherichia coli IAI1 = test system: Escherichia coli IAI1
# How it was run: as §1
# Eubacterium rectale = test system: Eubacterium rectale
# How it was run: as §1
# [3] = test system: Fusobacterium nucleatum subsp. animalis
# How it was run: as §1
# Lactobacillus gasseri = test system: Lactobacillus gasseri
# How it was run: as §1
# Lactobacillus paracasei = test system: Lactobacillus paracasei
# How it was run: as §1
# Odoribacter splanchnicus = test system: Odoribacter splanchnicus
# How it was run: as §1
# [4] = test system: Parabacteroides distasonis
# How it was run: as §1
# Parabacteroides merdae = test system: Parabacteroides merdae
# How it was run: as §1
SMILES,growth AUC (Akkermansia muciniphila),growth AUC (Bacteroides caccae),growth AUC (Bacteroides clarus),growth AUC (Bacteroides dorei),growth AUC (Bacteroides stercoris),growth AUC [1],growth AUC (Bacteroides uniformis),growth AUC [2],growth AUC (Clostridium difficile),growth AUC (Collinsella aerofaciens),growth AUC (Coprococcus comes),growth AUC (Escherichia coli ED1a),growth AUC (Escherichia coli IAI1),growth AUC (Eubacterium rectale),growth AUC [3],growth AUC (Lactobacillus gasseri),growth AUC (Lactobacillus paracasei),growth AUC (Odoribacter splanchnicus),growth AUC [4],growth AUC (Parabacteroides merdae)
CCCCNC(=O)n1c(NC(=O)OC)nc2ccccc21,1.04,0.999,0.979,1,1.01,0.999,1.02,0.984,0.955,0.993,1.04,1.04,0.977,0.917,0.976,1.01,0.997,1.04,0.945,0.965
COP(=O)(OC)Oc1ccc([N+](=O)[O-])cc1,1.17,0.989,1.03,1.02,1.01,0.991,1,1.07,1.04,0.948,1.07,1.03,0.996,1.17,1.09,0.998,1.02,0.954,0.981,1.02
CS(=O)(=O)c1ccc(C(=O)C2C(=O)CCCC2=O)c(Cl)c1COCC(F)(F)F,1.07,1.02,0.988,0.999,1.02,0.989,0.989,1.01,0.979,1.03,1.01,1.01,0.994,1.04,1.05,0.917,0.989,1.14,0.944,1.01
COC(=O)c1cc(Oc2ccc(Cl)cc2Cl)ccc1[N+](=O)[O-],1.02,0.953,0.793 (active),0.973,0.436 (active),0.968,0.814,1.02,0.905,0.901,0.993,0.985,0.982,1.11,0.975,0.933,0.928,0.934,0.449 (active),0.958
c1nc[n]([Sn]([CH]2CCCCC2)([CH]2CCCCC2)[CH]2CCCCC2)n1,1.02,0.997,0.86,0.939,0.935,0.955,0.901,0.506,0.951,0.814,0.723,1.06,1.06,0.908,1.03,1.03,0.972,1.03,0.927,0.746 (active)
CCNc1nc(NCC)nc(SC)n1,1.14,0.946,1.02,0.994,1.26,0.955,1,1.08,0.981,0.996,0.99,1.02,0.99,1.02,1.06,1.13,1.08,0.88,1.01,1.04
CCOP(=O)(OCC)O/C(=C/Br)c1ccc(Cl)cc1Cl,1.06,0.94,0.952,0.948,0.879,0.89,0.821,0.991,0.978,1.06,1.01,0.976,0.973,1.04,0.996,0.976,0.996,1.02,0.547 (active),0.898
CCC(C)c1cc([N+](=O)[O-])cc([N+](=O)[O-])c1OC(=O)C=C(C)C (stereo not given),1.15,0.986,0.74 (active),0.801,0.473 (active),0.802,0.479 (active),0.879,0.989,0.956,0.945,0.968,0.973,0.978,0.802,0.762,0.955,0.515 (active),0.418 (active),0.902
Oc1c(Cl)c(Cl)cc(Cl)c1Cl,0.834,0.81,0.726 (active),0.758,0.684,0.794,0.636 (active),0.974,0.941,0.941,0.971,0.917,0.746 (active),0.947,0.923,0.936,1.02,0.666 (active),0.637 (active),0.786
C[n+]1ccc(-c2cc[n+](C)cc2)cc1.O.[Cl-].[Cl-],0.705,0.846,1,0.996,0.996,0.996,1.03,1.02,0.947,0.947,0.98,1.03,0.991,0.963,0.937,1.05,1.01,0.873,0.997,0.954
CCOC1Oc2ccc(OS(C)(=O)=O)cc2C1(C)C (stereo not given),1.03,0.907,0.978,0.889,0.897,0.987,0.993,1.01,0.99,0.916,0.943,0.949,0.964,1.16,0.903,0.891,0.98,1.15,0.879,0.927
Nc1ccc(Cl)cc1,1.01,1.03,1.02,1,1.03,1.05,1.02,1.04,1,0.972,1.03,1.02,1,1.05,1.08,0.939,0.955,1.1,1.05,1.02
CCOP(=S)(OCC)SCSCC,1.1,0.955,0.991,0.969,0.942,0.997,0.986,1.01,1.01,1.01,0.985,0.987,0.956,1.17,0.99,0.97,0.952,0.984,0.921,0.947
CCOP(=O)(NC(C)C)Oc1ccc(SC)c(C)c1 (stereo not given),1.19,0.974,0.982,0.877,0.92,0.998,0.931,1.01,0.976,0.95,0.974,0.985,0.953,1.04,0.903,0.895,0.965,0.954,0.77,0.966
CON(C)C(=O)Nc1ccc(Cl)cc1,0.997,1.02,0.983,1.03,0.97,1.03,0.999,1.12,1,1.02,1.02,1.01,1,0.999,0.96,1.04,0.97,0.998,1.02,1.02
COP(=S)(OC)Oc1ccc(S(=O)(=O)N(C)C)cc1,0.82,0.947,0.999,0.962,0.84,0.983,0.981,0.984,0.976,0.977,0.984,1,0.985,0.998,0.894,0.925,0.935,0.977,1.01,0.969
